Reference: PubChem BioAssay (Tox21)
Records with an inconclusive call do not appear. Entries that show only a call come without a potency. The source made the active and inactive calls. Calls follow the shape of the dose curve; as a rule, active = well fitted cell-killing curve with a large enough effect in the repeat runs; inconclusive = weak or mixed curves, or effect the other way; inactive = flat fitted curve, though single readings scatter.

How the values were obtained:
[1] = cAMP Responsive Elements (CRE) small molecule antagonists, cell-based qHTS assay: qHTS cell viability counter screen (AID 2060913); also: nearly all actives have a fitted effect of over 40% in size
Method in brief: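 CRE-bla HEK293T cells were seeded in assay medium with 10% dialyzed FBS, incubated 18 hrs at 37 C, then exposed to compounds plus 0.25 uM final NKH477 for 3 hrs. Viability was read by CellTiter-Glo luminescence after 30 min, in the same wells.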

[2] = cAMP Responsive Elements (CRE) small molecule agonists, cell-based qHTS assay: qHTS cell viability counter screen (AID 2060914); also: nearly all actives have a fitted effect of over 50% in size
Method in brief: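 In the same wells as the reporter read, viability of CRE-bla HEK 293T cells was quantified by CellTiter-Glo luminescence after a 3 h compound exposure.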

CC(Cc1ccccc1)NCCCCl (configuration not stated)
Potency [1]: inactive
Potency [2]: inactive

OCCOCCO
Potency [1]: inactive
Potency [2]: inactive

BrCCCCBr
Potency [1]: inactive
Potency [2]: inactive

CC12CC1(C)C(=O)N(c1cc(Cl)cc(Cl)c1)C2=O (configuration not stated)
Potency [1]: inactive
Potency [2]: inactive

Cn1cc[n+](C)c1 (tested in a mixture with another compound)
Potency [1]: inactive
Potency [2]: inactive

O=C1CCCO1
Potency [1]: inactive
Potency [2]: inactive

CCCN1CCC[C@@H]2Cc3[nH]ncc3C[C@H]21
Potency [1]: inactive
Potency [2]: inactive

CSc1nnc(C(C)(C)C)c(=O)n1N
Potency [1]: inactive
Potency [2]: inactive

Oc1ccc(C(=C(Cl)Cl)c2ccc(O)cc2)cc1
Potency [1]: inactive
Potency [2]: inactive

CCOP(=S)(OCC)Oc1cc(C)nc(N(CC)CC)n1
Potency [1]: inactive
Potency [2]: inactive

COCCC#N
Potency [1]: inactive
Potency [2]: inactive

Clc1cc(Cl)c(Cl)c(Cl)c1
Potency [1]: inactive
Potency [2]: inactive

O=C(Nc1ccccc1)N(Cc1ccc(Cl)cc1)C1CCCC1
Potency [1]: inactive
Potency [2]: inactive

NNC(=O)c1cccnc1
Potency [1]: inactive
Potency [2]: inactive

CCCCCBr
Potency [1]: inactive
Potency [2]: inactive

C[C@H](N)C(=O)c1ccccc1
Potency [1]: inactive
Potency [2]: inactive

O=C(N[C@H]1CN2CCC1CC2)c1ccc2c(c1)OCCO2
Potency [1]: inactive
Potency [2]: inactive

c1ccc2c(c1)sc1ccccc12
Potency [1]: inactive
Potency [2]: inactive

Clc1ccc(C2(Cn3cncn3)CC(Br)CO2)c(Cl)c1 (configuration not stated)
Potency [1]: inactive
Potency [2]: inactive

C[C@]12C=CC(=O)C=C1CC[C@@H]1[C@@H]2CC[C@@]2(C)[C@H]1CC[C@]2(C)O
Potency [1]: inactive
Potency [2]: inactive

CC[C@@H](CO)NC(=O)[C@@H]1C=C2c3cccc4c3c(cn4C)C[C@H]2N(C)C1
Potency [1]: inactive
Potency [2]: inactive
